Data as given in the supplement of paper PMC10849652.
About 7,900 targets were measured; listed, in parts, are those with a hit and a random draw of the rest. About 0.6% of all pairs of compound and target were hits.

compound: C1COCCN1CCN2C3=CC=CC=C3N=C2NC(=O)C4=CC(=CC=C4)[N+](=O)[O-] [IRAK-1-4 Inhibitor I]; assay: log2 fold change, soluble protein after heating vs DMSO (PISA); higher = thermal stabilisation; K562 cells, 10 uM, 30 min; active = over 0.2 and 3.5 SD of the protein, either way, in both replicates (recomputed)
Outline: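 Quantification of soluble protein used TMTpro 16plex LC-MS/MS, with channel sums equalised. Samples were the supernatant after 21,000xg for 90 min of pooled aliquots from K562 cells (2×10^6 cells/mL) treated with 10 μM compound for 30 min, heated for 3 min over 48°C-58°C, and extracted in PBS with 0.5% NP-40 at 4°C. Values, from duplicates, describe thermal stability against control samples on a log2 fold-change scale.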

UniProt O94822, sequence (O94822 whole entry, looked up): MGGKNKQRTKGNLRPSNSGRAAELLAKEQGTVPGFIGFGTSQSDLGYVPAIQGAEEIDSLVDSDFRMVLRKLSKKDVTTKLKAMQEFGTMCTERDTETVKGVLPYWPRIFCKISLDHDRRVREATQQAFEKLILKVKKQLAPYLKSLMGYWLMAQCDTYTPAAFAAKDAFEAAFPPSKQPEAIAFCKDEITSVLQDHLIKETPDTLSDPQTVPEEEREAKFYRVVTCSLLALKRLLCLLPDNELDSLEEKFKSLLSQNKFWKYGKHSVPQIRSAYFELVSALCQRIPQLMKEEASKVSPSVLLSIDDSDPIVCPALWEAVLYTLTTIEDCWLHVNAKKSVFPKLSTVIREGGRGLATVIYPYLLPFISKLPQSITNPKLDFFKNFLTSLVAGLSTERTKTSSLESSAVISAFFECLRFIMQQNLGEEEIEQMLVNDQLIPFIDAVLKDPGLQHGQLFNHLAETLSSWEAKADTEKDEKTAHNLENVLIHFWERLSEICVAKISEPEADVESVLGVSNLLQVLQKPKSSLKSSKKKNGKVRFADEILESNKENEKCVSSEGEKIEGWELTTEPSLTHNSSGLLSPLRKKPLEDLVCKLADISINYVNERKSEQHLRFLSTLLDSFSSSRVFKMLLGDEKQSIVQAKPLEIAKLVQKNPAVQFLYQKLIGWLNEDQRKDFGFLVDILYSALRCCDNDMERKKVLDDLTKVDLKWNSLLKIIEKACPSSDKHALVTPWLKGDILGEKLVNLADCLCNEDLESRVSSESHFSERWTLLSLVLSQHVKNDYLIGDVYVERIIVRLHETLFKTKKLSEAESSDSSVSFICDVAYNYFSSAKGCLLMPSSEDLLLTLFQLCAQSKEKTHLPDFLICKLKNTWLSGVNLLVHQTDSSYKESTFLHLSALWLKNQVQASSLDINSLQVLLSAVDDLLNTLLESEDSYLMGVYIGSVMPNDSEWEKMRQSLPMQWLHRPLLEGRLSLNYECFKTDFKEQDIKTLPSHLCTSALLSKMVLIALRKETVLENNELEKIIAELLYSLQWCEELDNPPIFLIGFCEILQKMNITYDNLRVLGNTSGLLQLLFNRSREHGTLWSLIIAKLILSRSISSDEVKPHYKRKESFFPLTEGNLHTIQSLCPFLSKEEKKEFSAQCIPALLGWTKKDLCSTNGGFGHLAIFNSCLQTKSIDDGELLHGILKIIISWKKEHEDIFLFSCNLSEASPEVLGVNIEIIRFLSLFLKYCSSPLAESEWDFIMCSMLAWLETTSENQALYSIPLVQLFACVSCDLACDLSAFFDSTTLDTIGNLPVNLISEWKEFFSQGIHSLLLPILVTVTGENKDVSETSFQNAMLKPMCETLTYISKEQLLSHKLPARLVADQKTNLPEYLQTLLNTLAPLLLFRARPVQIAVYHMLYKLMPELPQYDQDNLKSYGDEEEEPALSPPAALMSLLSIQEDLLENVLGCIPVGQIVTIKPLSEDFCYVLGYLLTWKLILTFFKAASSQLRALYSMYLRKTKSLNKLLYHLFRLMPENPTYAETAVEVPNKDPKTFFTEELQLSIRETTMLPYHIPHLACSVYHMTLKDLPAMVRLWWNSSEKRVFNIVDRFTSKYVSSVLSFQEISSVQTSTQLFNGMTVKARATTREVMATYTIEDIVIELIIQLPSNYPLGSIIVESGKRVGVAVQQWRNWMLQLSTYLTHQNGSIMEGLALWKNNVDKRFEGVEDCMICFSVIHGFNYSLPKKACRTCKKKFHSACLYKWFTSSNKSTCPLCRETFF
UniProt O00629, sequence (O00629 whole entry, looked up): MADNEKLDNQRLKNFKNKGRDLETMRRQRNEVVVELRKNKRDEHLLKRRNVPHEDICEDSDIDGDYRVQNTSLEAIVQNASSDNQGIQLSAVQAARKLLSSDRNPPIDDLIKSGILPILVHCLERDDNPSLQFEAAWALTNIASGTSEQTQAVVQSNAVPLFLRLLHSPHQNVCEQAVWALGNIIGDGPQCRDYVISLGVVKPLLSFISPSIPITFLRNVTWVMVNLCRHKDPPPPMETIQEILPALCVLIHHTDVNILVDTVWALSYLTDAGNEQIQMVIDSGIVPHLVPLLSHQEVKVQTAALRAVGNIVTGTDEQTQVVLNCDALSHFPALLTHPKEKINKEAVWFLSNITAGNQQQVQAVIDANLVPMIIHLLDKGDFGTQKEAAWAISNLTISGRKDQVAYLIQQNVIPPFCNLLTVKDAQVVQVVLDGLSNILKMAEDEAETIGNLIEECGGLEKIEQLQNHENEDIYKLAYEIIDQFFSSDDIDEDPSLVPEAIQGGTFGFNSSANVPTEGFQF
UniProt Q9BU23, sequence (Q9BU23 whole entry, looked up): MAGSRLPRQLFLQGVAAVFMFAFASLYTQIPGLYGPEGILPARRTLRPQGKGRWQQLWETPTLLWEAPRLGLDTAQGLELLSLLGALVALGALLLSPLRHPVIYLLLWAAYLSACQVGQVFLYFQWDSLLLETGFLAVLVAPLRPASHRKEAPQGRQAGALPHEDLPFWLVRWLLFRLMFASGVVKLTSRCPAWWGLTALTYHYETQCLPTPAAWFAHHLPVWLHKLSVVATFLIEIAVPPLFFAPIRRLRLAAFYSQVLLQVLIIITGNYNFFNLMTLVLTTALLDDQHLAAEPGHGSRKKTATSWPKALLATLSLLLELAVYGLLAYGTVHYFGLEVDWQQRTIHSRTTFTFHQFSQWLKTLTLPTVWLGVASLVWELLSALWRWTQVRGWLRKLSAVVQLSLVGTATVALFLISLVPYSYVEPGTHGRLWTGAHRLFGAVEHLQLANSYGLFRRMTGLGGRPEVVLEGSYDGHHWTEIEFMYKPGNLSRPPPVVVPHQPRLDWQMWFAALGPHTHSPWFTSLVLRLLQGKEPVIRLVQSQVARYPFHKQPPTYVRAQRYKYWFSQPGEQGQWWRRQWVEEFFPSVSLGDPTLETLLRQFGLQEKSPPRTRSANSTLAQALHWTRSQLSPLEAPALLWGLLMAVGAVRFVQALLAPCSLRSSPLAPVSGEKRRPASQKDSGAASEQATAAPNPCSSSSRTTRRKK
UniProt P20700, sequence (P20700 whole entry, looked up): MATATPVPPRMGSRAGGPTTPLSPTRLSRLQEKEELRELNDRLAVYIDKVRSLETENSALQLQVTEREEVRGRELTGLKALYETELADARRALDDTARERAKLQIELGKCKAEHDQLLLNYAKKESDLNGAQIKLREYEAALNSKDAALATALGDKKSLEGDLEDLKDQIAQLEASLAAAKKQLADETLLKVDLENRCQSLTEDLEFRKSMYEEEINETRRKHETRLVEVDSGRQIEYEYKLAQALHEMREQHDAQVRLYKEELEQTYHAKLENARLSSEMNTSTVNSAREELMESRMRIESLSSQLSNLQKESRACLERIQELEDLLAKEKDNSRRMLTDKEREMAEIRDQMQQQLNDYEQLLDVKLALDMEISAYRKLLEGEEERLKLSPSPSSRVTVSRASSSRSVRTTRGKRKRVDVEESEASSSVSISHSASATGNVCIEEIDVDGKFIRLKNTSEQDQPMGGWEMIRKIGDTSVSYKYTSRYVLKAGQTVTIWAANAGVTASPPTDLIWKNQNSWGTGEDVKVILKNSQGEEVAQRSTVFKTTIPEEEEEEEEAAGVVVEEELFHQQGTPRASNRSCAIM
UniProt Q8N108, sequence (Q8N108 whole entry, looked up): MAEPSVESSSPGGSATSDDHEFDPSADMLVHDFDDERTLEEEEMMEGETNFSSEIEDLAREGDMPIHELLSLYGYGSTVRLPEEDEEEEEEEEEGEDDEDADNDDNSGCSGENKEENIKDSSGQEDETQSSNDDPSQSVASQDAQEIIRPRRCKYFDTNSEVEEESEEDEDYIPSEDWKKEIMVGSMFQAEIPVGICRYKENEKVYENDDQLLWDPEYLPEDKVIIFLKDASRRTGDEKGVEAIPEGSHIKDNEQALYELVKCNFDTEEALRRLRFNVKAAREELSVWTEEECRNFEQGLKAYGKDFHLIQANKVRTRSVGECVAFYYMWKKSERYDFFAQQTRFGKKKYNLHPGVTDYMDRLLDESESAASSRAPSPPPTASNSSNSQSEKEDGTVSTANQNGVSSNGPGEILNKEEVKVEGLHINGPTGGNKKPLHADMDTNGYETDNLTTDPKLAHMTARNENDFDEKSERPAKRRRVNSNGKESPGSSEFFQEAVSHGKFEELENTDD
UniProt P53778, sequence (P53778 whole entry, looked up): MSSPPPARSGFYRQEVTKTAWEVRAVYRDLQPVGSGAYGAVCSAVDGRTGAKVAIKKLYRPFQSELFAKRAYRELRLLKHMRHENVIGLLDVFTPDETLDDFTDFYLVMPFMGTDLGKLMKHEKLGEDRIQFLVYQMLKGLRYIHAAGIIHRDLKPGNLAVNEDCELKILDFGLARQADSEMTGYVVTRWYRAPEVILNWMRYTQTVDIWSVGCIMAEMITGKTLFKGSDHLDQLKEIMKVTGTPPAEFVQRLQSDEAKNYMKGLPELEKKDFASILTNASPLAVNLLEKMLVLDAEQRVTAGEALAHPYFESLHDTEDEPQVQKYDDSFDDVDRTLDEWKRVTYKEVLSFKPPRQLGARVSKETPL
UniProt Q96AQ8, sequence (Q96AQ8 whole entry, looked up): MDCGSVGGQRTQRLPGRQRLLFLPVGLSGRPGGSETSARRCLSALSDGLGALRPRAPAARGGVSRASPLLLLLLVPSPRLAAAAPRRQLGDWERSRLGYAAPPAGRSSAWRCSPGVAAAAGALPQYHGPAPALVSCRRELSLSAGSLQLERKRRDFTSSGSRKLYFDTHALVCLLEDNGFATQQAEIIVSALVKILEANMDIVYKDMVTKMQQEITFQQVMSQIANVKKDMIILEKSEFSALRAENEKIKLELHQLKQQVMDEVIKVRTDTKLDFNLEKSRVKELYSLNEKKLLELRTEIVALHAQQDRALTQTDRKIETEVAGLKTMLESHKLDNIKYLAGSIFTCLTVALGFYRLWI
UniProt Q8WV07, sequence (Q8WV07 whole entry, looked up): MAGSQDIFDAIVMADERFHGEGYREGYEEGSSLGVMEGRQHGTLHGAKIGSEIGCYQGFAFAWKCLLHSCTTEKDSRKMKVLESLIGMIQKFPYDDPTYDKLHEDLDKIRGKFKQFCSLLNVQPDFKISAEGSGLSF

log2 fold change, inactive:
MCUR1 (UniProt Q96AQ8) 0.011
ITPRIP (UniProt Q8IWB1) -0.063
MAP2K1 (UniProt Q02750) 0.047
LPGAT1 (UniProt Q92604) -0.115
LMNB1 (UniProt P20700) -0.004
LTV1 (UniProt Q96GA3) -0.101
MAIP1 (UniProt Q8WWC4) 0
MIER1 isoform 12 (UniProt Q8N108) 0.055
KCT2 (UniProt Q8NC54) 0.039
KPNA4 (UniProt O00629) 0.008
MAPK12 (UniProt P53778) 0.074
LDLR (UniProt P01130) 0.03
LMF2 (UniProt Q9BU23) 0.006
LTN1 isoform 3 (UniProt O94822) -0.05
LRPPRC (UniProt P42704) -0.18
MAD2L1 (UniProt Q13257) 0
LARP4B (UniProt Q92615) -0.122
ILK (UniProt Q13418) 0.029
LTO1 (UniProt Q8WV07) -0.028
KIF3A (UniProt Q9Y496) 0.04
MAP3K20 (UniProt Q9NYL2) -0.043
MAGOHB (UniProt Q96A72) -0.031
MAP3K4 isoform 2 (UniProt Q9Y6R4) 0.049
